Integrin act MD – qHTS for Activators of Integrin-Mediated Alleviation for Muscular Dystrophy; Potency, µM (doses to about 38.3 µM), for inactives: at the highest dose activation, usual class: activators; alpha7betagal myoblasts, beta-gal FDG fluorescence, 48 h; 350,000 tested, 0.064% active;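 note: 100% = response of the positive control SU9516; nearly all actives have a fitted effect of over 60% in size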
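Alpha7betagal+/- myoblasts (passage 13) were plated 16-24 hr, then exposed to compounds (1:260 dilution of DMSO stock) for 48 hours at 37C. After MPER lysis, β-galactosidase reporter activity was read as FDG fluorescence (ex 480/em 540) after 30 minutes.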
USP2a inh – qHTS Assay for Inhibitors of Ubiquitin-specific Protease USP2a Using CHOP2 as the Reporter. Ubiquitin carboxyl-terminal hydrolase 2 (Homo sapiens), O75604. USP2 core, Ub-CHOP2 coupled fluorogenic reporter, 485/531. Potency, µM (series often up to 38.3 µM), inactives show top-dose activity change, negative = inhibition, hits mostly inhibitors. 330,000 tested, 0.01% active;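 note: plate controls were DMSO wells for no effect and full inhibition by NEM control for full effect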
Target sequence (O75604 whole entry, looked up): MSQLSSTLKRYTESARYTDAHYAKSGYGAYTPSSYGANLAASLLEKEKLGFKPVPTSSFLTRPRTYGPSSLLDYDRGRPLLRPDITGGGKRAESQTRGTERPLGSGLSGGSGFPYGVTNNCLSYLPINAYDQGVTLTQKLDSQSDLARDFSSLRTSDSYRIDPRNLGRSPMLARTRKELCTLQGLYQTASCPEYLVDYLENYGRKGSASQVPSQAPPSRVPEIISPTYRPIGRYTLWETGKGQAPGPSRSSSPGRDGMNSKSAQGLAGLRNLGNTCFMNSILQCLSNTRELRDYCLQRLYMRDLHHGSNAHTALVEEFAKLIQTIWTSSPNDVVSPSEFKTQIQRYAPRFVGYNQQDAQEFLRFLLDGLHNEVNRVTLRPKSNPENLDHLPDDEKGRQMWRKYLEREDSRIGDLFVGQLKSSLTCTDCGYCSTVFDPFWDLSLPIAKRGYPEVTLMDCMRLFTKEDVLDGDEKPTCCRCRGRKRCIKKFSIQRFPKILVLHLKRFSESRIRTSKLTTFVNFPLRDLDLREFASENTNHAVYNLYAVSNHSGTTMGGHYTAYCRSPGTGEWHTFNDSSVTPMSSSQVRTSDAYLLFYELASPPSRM
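Cell-free coupled assay: 10nM USP2 core preincubated 30min RT with compound in Tris-HCl pH 8.0/CaCl2/CHAPS buffer, then 25nM Ub-CHOP2 and 25nM reporter substrate; fluorescence (Ex 485/Em 531) read after 60min RT, normalized to NEM inhibition, concentration-response curves fitted.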
Mm-Cpn inhibitor – Inhibitors of TCP-1 ring complex (TRiC) of Methanococcus maripaludis (MmCpn): qHTS; Chaperonin Mm-Cpn (Methanococcus maripaludis); purified Mm-Cpn ATPase, ADP Transcreener TR-FRET; Potency, µM (titrated, usually from 76.9 µM), inactives show at the highest dose activity, negative = inhibition, actives largely listed as inhibitors; 330,000 tested, 0.031% active; note: % is set by controls: 0 for no effect and ±100 for the full control effect; nearly all actives have a fitted effect of over 80% in size
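Purified archaeal Mm-CPN (25nM final) preincubated 10 min at 37degC with compound, then 10uM ATP for 30 min at 37degC; ADP measured by HTRF Transcreener TR-FRET; buffer 30 mM TRIS pH 7.4, 100mM KCl, 5mM MgCl2, 1mM DTT.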
Eya2 phos inh – qHTS Assay for Inhibitors of the Phosphatase Activity of Eya2 | Potency, µM (top dose mostly 76.9 µM), without a hit: at the top dose activity, negative = inhibition, hits mostly inhibitors | Protein phosphatase EYA2 (Homo sapiens), O00167 | recombinant Eya2, OMFP fluorescence dephosphorylation (OMFP is methylfluorescein phosphate) | 330,000 tested, 0.006% active; note: % is set by controls: 0 for no effect and ±100 for the full control effect
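Eya2 protein (added as 0.2 uM solution) was preincubated with compound for 10 min at ambient temperature in 50 mM HEPES pH 7.5, 50 mM NaCl, 5 uM MgCl2, 0.05% BSA, 1 mM DTT. OMFP (added at 50 uM) then reacted 10 min; fluorescence read at 485/525 nm.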
p53 reactivator – qHTS assay for re-activators of p53 using a Luc reporter; H1299 p53-A138V BP100-luciferase reporter, luminescence, 24 h; Potency, µM (series often up to 92.2 µM), for the others: at the top dose activity change, positive = activation, actives largely listed as activators; 320,000 tested, 0.063% active; note: % of control where 0% means no effect; nearly all actives have a fitted effect of over 45% in size
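H1299 (p53-null), stable ts p53-A138V + BP100-Luc; 1000 cells/well, Opti-MEM/10% FBS; cpd 4 pt, 1:5; 24 h, 37 deg C, 5% CO2; detection reagent 10 min RT; luminescence.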
ClpP mod – qHTS Assay for Activators of ClpP | AID 651965, 2013 | 340,000 tested, 1.9% active | Potency, µM (top dose mostly 57.5 µM), for inactives: at the top dose activity change, negative = active | purified B. subtilis ClpP, FRET peptide cleavage, 20 min; active = well fitted falling curve with a large enough effect; inconclusive = small, poorly fitted or top-dose-only effect; inactive = no such curve, though single readings can be large or run the other way; note: the source files actives as falling curves though it sought activators and does not explain the sign; nearly all actives have a fitted effect of over 65% in size
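Purified B. subtilis ClpP, 10 microg/mL final in Tris/HCl pH8 with KCl, BSA, glycerol and Tween-20, cleaved an Abz/nitrotyrosine-quenched decapeptide. Fluorescence (ex 320, em 430) was read at 0 and 20 min at room temperature. Delta was normalized to 5.8 microM ADEP and DMSO/no-enzyme controls.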
The depositor's hits bear a star; ? = inconclusive; . = no result given; ! = not active in a repeat; [ ] = remark or other dose. Shown is part of a subset that was picked to be rich in hits. Unless noted, calls come from the whole dose curve; as a rule, active = well fitted curve in the direction sought with a large enough effect; inconclusive = small, poorly fitted or top-dose-only effect, or another doubt; inactive = no such curve, though single readings can be large; an effect the other way counts as inactive or inconclusive. Potency is the fitted concentration of half-maximal effect.

SMILES	Integrin act MD	USP2a inh	Mm-Cpn inhibitor	Eya2 phos inh	p53 reactivator	ClpP mod
Oc1ccc(CNc2ccc(C(F)(F)F)cc2Cl)c2cccnc12	.	0%	1%	-18%	.	.
O=C(C[n+]1ccc(Cl)c2ccc(Cl)cc21)c1ccc(F)cc1	.	.	.	.	.	-1%
COc1ccc(N2CCc3c(C)nc4c(OC)cccc4c32)cc1	-43%	0%	2%	-9%	28%	-4%
C[n+]1ccnc2cc(Cl)ccc21	.	.	.	.	.	-7%
CCOc1ccccc1NC(=O)CCC(=O)Nc1ccc2nc(N3CCN(C)CC3)cc(C)c2c1	23%	-4%	-4%	-22%	-4%	25µM*
CC(C)c1ccc(N2CCN(C(=O)c3ccccc3NC(=O)/C=C\C(=O)O)CC2)cc1	0%	-1%	-2%	-12%	0%	-2%
NS(=O)(=O)c1ccc(N/N=C/c2cn(-c3ccccc3)nc2-c2cccs2)cc1	-51%	-5%	0%	-3%	6%	16µM*
COC(=O)C1=CN(CC2CCCO2)C=C(C(=O)OC)C1c1ccccc1C(F)(F)F (centres undefined)	22%	0%	0%	4%	-2%	32µM*
COc1ccc(CNC(=O)c2sc3nc4n(c(=O)c3c2C)CCCCC4)cc1	.	.	.	.	.	2%
CCCN1CNc2c(c(=O)[nH]c(=S)n2CCc2ccc(Cl)c(Cl)c2)C1	.	.	.	.	.	3%
CCOC(=O)c1c(NC(=O)c2cccs2)sc(CC)c1-c1cccs1	-16%	3%	-3%	2%	-1%	32µM*
COc1ccc(-c2noc(CCCC(=O)NCc3ccco3)n2)cc1OC	-3%	3%	-1%	22%	2%	28µM*
Clc1ccc(CO/N=C/c2c(-c3ccccc3)nc3n2CCS3)c(Cl)c1	7%	2%	1%	1%	-3%	35µM*
CC(C)N(CCO)C(=O)CCc1nnc(CCCc2ccccc2)o1	13µM*	8%	-7%	-10%	8%	.
CCCN1C(=O)c2ccccc2NC1c1ccc(OC)c(COc2cccc(OC)c2)c1 (centres undefined)	.	.	.	.	.	4%
CCn1cc2nc(SCc3ccccc3Cl)n(Cc3ccc(OC)cc3)c(=O)c2n1	.	.	.	.	.	-3%
Cc1ccc(-n2ncc(C(=O)NCCCN3CCCCC3)c2C2CCN(C(=O)OC(C)(C)C)CC2)cc1	.	.	.	.	.	-1%
Cc1cc(=O)oc2cc(OCC(=O)Nc3cccc(S(=O)(=O)N(C)C)c3)ccc12	37%	2%	-29%	5%	7%	-13%
Cc1cc(NCCCn2ccnc2)n2ncc(-c3ccc(Cl)cc3)c2n1	-56%	-2%	-2%	4%	?	20µM*
CCCCN(C(=O)C(C)Oc1ccc(Br)cc1)c1c(N)n(Cc2ccccc2)c(=O)[nH]c1=O (centres undefined)	26%	3%	0%	-3%	3%	28µM*
N#Cc1cnn2c(-c3ccccc3)ccnc12	?	.	.	.	.	25µM*
COc1ccc(S(=O)(=O)N2CCCCC2)cc1C(=O)N1CCCCCC1	5%	.	.	.	.	14µM*
COc1ccc2oc(C(=O)OCC(=O)NC(C)c3ccccc3)c(C)c2c1 (centres undefined)	16%	1%	-6%	-9%	11%	3%
COC(=O)[C@]1(Cc2ccccc2)N[C@H](c2ccc(-c3cc(C(C)=O)cs3)cc2)[C@@H]2C(=O)N(C)C(=O)[C@@H]21	-1%	-2%	-12%	3%	-4%	18µM*
CCOc1ncccc1C(=O)Nc1ccc(Cl)c(S(=O)(=O)N2CCCC2)c1	-32%	8%	?	11%	-1%	-3%
SMILES	Integrin act MD	USP2a inh	Mm-Cpn inhibitor	Eya2 phos inh	p53 reactivator	ClpP mod
Cc1cccc(NC(=O)c2ccc(C(=O)c3ccccc3)o2)c1	12%	2%	-4%	-24%	6%	22µM*
CCOC(=O)c1cn(CC(=O)Nc2cccc(Cl)c2)nn1	14%	-4%	1%	6%	-4%	-3%
CCOC(=O)c1cc(-c2ccc(C)cc2)nc2nc(SC)[nH]c(=O)c12	0%	0%	-2%	1%	2%	14µM*
O=C(Nc1nc2ccccc2s1)c1cc(-c2ccco2)nc2ccccc12	0%	0%	-1%	1%	10%	18µM*
COc1ccc2oc(C(=O)OCC(=O)Nc3ccccc3)c(C)c2c1	-4%	6%	-2%	-15%	10%	28µM*
Cc1ccc(C)c(Cn2c(=O)n(Cc3ccccc3)c(=O)c3c2c2cc(C)ccc2n3C)c1	.	.	.	.	.	0%
COc1ccccc1OCCn1c(CCNC(=O)C2CCCCC2)nc2ccccc21	.	.	.	.	.	3%
O=C(O)CCc1ccc(-c2ccc(Cl)cc2)n1-c1cccc(C(F)(F)F)c1	.	.	.	.	.	-4%
COc1ccc(N2CCCC2)c(NC(=O)c2ccc([N+](=O)[O-])o2)c1	7.9µM*	3%	1%	4%	?	-10%
Cc1ccc2c(c1)c1ncnc(N3CCN(c4ccccc4)CC3)c1n2C	9%	1%	-1%	7%	7%	32µM*
O=C(O)CSc1nnc(-c2cc3ccccc3o2)n1-c1ccccc1	21%	0%	1%	10%	26%	22µM*
Cc1nonc1C(=O)N/N=C/c1ccc(O)c(O)c1	-15%	2%	1%	4%	?	28µM*
CNC(=O)CSc1nc2nn(-c3ccccc3)c(=O)c-2c2n1CCCCC2	?	-4%	2%	5%	1%	1%
CCOc1ccc(-c2cc(NC(=O)Nc3ccccc3C(F)(F)F)c(C(=O)OC)s2)cc1	.	.	.	.	.	65%
CCCCn1cnc2c(SCCc3ccccc3)nc(N)nc21	-14%	.	.	.	.	28µM*
COc1ccc2[nH]c3c(NCc4ccco4)ncnc3c2c1	12%[7.66 µM]	3%	-1%	-6%	?	16µM*!
Cc1ccc(S(=O)(=O)NCC(=O)OCC(=O)Nc2cccc(S(=O)(=O)NC3=NCCCCC3)c2)cc1	-7%	-7%	1%	-24%	-1%	25µM*
c1ccc2c(N3CCCCC3)nc(N3CCCC3)nc2c1	-64%	-4%	1%	0%	-17%	?
CN(C)c1ccc(/C=C2\C=Cc3ccccc32)cc1F	.	.	.	.	.	1%
c1ccc(-c2nc3ccccc3[nH]2)cc1	.	1%	1%	4%	.	4%

Compound activity as filed in PubChem.
